Measurements from PubChem BioAssay (EPA / NIEHS).
“And” between values parts separate entries of the source, which are not always exact repeats. Equal values may be shown once. Results filed as inconclusive are left out. More than one record can exist for a structure, and the calls need not agree. The source made the active and inactive calls. The calls were made as follows, unless noted: active = hit-call score of the fitted dose curve at least 0.9, where 1 is the maximum; inactive = score below 0.9.

Assays:
[1] = ATG_XTT_Cytotoxicity: Cytotoxicity Assessment in the Attagene TRANS-FACTORIAL HepG2 Assay (AID 2283584; active = hit-call score of the fitted dose curve at least 0.9, where 1 is the maximum;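 as to AC50: XTT signal for cell number as viability in transfected HepG2 cells; cells exposed to compound for 24 h before reading; active means loss of viability signal versus DMSO baseline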)
How it was run: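 24 h chemical exposure of reporter-transfected HepG2; XTT signal loss vs DMSO indicates cytotoxicity.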

[2] = TOX21_p53_BLA_p2_viability: Viability Assessment in the Tox21 HCT-116 p53 Agonism Beta-lactamase Assay, Phase 2 (AID 2283591; active = hit-call score of the fitted dose curve at least 0.9, where 1 is the maximum;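 also: compound exposure lasted 16 h at 37 °C; actives lower the ATP signal meaning cytotoxicity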)
How it was run: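 HCT116 p53-bla cells, 4000/well, dosed after 5 h plating (217-fold dilution of DMSO stocks) and incubated 16 h at 37C. Viability taken as cellular ATP by CellTiter-Glo luminescence after 30 min RT; signal loss marks cytotoxicity.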

[3] = TOX21_p53_BLA_p3_viability: Viability Assessment in the Tox21 HCT-116 p53 Agonism Beta-lactamase Assay, Phase 3 (AID 2283593; active = hit-call score of the fitted dose curve at least 0.9, where 1 is the maximum;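 also: cells exposed to compound for 16 h before reading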)
How it was run: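 HCT116 cells, 4000/well, dosed 5 h after plating by pin transfer (217-fold dilution from DMSO stock) and incubated 16 h at 37C, 5% CO2. Viability read as ATP luminescence with CellTiter-Glo after 30 min at room temperature.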

[4] = TOX21_p53_BLA_p4_viability: Viability Assessment in the Tox21 HCT-116 p53 Agonism Beta-lactamase Assay, Phase 4 (AID 2283597; active = hit-call score of the fitted dose curve at least 0.9, where 1 is the maximum;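 also: hits lower the luminescence signal meaning cytotoxicity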)
How it was run: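 In this multiplexed secondary endpoint, HCT116 cells (4000 per well, compound at 5 h, 16 h treatment) received CellTiter-Glo after the beta-lactamase read. Luminescence after 30 min RT reflects ATP, and falling signal marks cytotoxicity.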

[5] = read-out: succinate dehydrogenase complex iron sulfur subunit B (SDHB), SDHB (gene 6390); assay: LTEA_HepaRG_SDHB: Life Technologies and Expression Analysis (LTEA) Assay for succinate dehydrogenase complex iron sulfur subunit B (SDHB) using HepaRG (AID 2283528); conditions: mRNA level, 48 h; actives raise or lower the signal
How it was run: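 A human HepaRG culture in serum-free induction medium received test chemicals for 48 h over an eight-point range capped at 100 uM. SDHB expression change was quantified by qRT-PCR.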

[6] = read-out: solute carrier (SLCO1B1), SLCO1B1 (gene 10599); assay: LTEA_HepaRG_SLCO1B1: Life Technologies and Expression Analysis (LTEA) Assay for solute carrier (SLCO1B1) using HepaRG (AID 2283530); conditions: mRNA level, 48 h; actives raise or lower the signal
How it was run: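 Human HepaRG cultures treated for 48 h with an eight-concentration half-log series topping at 100 uM; SLCO1B1 measured by qRT-PCR and fitted bidirectionally relative to DMSO.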

[7] = read-out: sulfotransferase 2A1 (SULT2A1), SULT2A1 (gene 6822); assay: LTEA_HepaRG_SULT2A1: Life Technologies and Expression Analysis (LTEA) Assay for sulfotransferase 2A1 (SULT2A1) using HepaRG (AID 2283531); conditions: mRNA level, 48 h; actives raise or lower the signal
How it was run: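 Gene-expression endpoint in a human liver cell line: SULT2A1 mRNA change after 48 h chemical treatment, curves fitted in both directions relative to 0.5% DMSO vehicle. Concentrations spanned eight half-log steps from 100 uM.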

[8] = read-out: Transforming Growth Factor (TGFA), TGFA (gene 7039); assay: LTEA_HepaRG_TGFA: Life Technologies and Expression Analysis (LTEA) Assay for Transforming Growth Factor (TGFA) using HepaRG (AID 2283532); conditions: mRNA level, 48 h; actives raise or lower the signal
How it was run: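 qRT-PCR read-out of TGFA transcript, normalized to three housekeeping genes, fitted bidirectionally against 0.5% DMSO baseline. Human HepaRG cultures received chemicals for 48 h at eight half-log concentrations, top 100 uM.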

TIMP1, TIMP1 (gene 7076) = assay: LTEA_HepaRG_TIMP1: Life Technologies and Expression Analysis (LTEA) Assay for TIMP1 using HepaRG (AID 2283534); conditions: mRNA level, 48 h; actives raise or lower the signal
How it was run: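 TIMP1 induction or repression in HepaRG cells after 48 h chemical exposure (eight concentrations, highest 100 uM), assessed by normalized qRT-PCR with bidirectional fitting to DMSO controls.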

[9] = read-out: Tumor necrosis factor receptor 1 (TNFRSF1A), TNFRSF1A (gene 7132); assay: LTEA_HepaRG_TNFRSF1A: Life Technologies and Expression Analysis (LTEA) Assay for Tumor necrosis factor receptor 1 (TNFRSF1A) using HepaRG (AID 2283535); conditions: mRNA level, 48 h; actives raise or lower the signal
How it was run: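 Assay uses 48 h chemical treatment of differentiated HepaRG monolayers, tested in duplicate at eight concentrations from 100 uM downward in 0.5% DMSO. mRNA is normalized to ACTB, GAPDH and POLR2A, with induction or suppression fitted relative to vehicle.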

[10] = read-out: Thyroid Hormone Responsive (THRSP), THRSP (gene 7069); assay: LTEA_HepaRG_THRSP: Life Technologies and Expression Analysis (LTEA) Assay for Thyroid Hormone Responsive (THRSP) using HepaRG (AID 2283536); conditions: mRNA level, 48 h; actives raise or lower the signal
How it was run: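 qRT-PCR read-out (Fluidigm TaqMan), housekeeping-normalized (ACTB/GAPDH/POLR2A). HepaRG, 48 h chemical exposure, 8-pt half-log series from 100 uM in 0.5% DMSO, duplicates. Bidirectional curve fit vs 0.5% DMSO baseline.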

[11] = read-out: Cellular tumor antigen p53 (Homo sapiens) (UniProt P04637); assay: LTEA_HepaRG_TP53: Life Technologies and Expression Analysis (LTEA) Assay for Tumor Protein P53 (TP53) using HepaRG (AID 2283537); conditions: mRNA level, 48 h; actives raise or lower the signal
How it was run: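 Gain or loss of TP53 mRNA signal is scored relative to 0.5% DMSO after 48 h chemical treatment of HepaRG liver cells, tested in duplicate at eight half-log concentrations up to 100 uM.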

[12] = read-out: UDP glucuronosyltransferase (UGT1A1), UGT1A1 (gene 54658); assay: LTEA_HepaRG_UGT1A1: Life Technologies and Expression Analysis (LTEA) Assay for UDP glucuronosyltransferase (UGT1A1) using HepaRG (AID 2283538); conditions: mRNA level, 48 h; actives raise or lower the signal
How it was run: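 mRNA induction or loss of UGT1A1, by TaqMan qRT-PCR, in duplicate HepaRG wells after 48 h exposure to half-log dilutions topping at 100 uM; DMSO (0.5%) served as baseline.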

[13] = read-out: UDP glucuronosyltransferase (UGT1A6), UGT1A6 (gene 54578); assay: LTEA_HepaRG_UGT1A6: Life Technologies and Expression Analysis (LTEA) Assay for UDP glucuronosyltransferase (UGT1A6) using HepaRG (AID 2283539); conditions: mRNA level, 48 h; actives raise or lower the signal
How it was run: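 Measures mRNA change in HepaRG hepatic cells exposed 48 h to chemicals (eight-point, maximum 100 uM, 0.5% DMSO vehicle) in serum-free induction medium. Expression normalized to endogenous controls; DMSO served as negative control and baseline.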

[14] = read-out: X-box binding protein 1 (XBP1), XBP1 (gene 7494); assay: LTEA_HepaRG_XBP1: Life Technologies and Expression Analysis (LTEA) Assay for X-box binding protein 1 (XBP1) using HepaRG (AID 2283540); conditions: mRNA level, 48 h; actives raise or lower the signal
How it was run: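 Eight concentrations (half-log, highest 100 uM, 0.5% DMSO) tested in duplicate on HepaRG cells over 48 h in serum-free induction medium; qRT-PCR of XBP1 normalised to ACTB, GAPDH, POLR2A.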

[15] = LTEA_HepaRG_LDH_cytotoxicity: Cytotoxicity Assessment in the Life Technologies and Expression Analysis (LTEA) Assay (AID 2283563; active = hit-call score of the fitted dose curve at least 0.9, where 1 is the maximum;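 as to AC50: LDH activity released into spent culture medium as a marker of cell death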)
How it was run: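 Spent-medium LDH after 48 h chemical exposure of HepaRG cells in serum-free induction medium; eight concentrations, half-log dilutions from 100 uM, duplicate wells, fitted upward relative to 0.5% DMSO.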

[16] = target: Cellular tumor antigen p53 (Homo sapiens) (UniProt P04637); assay: TOX21_p53_BLA_p2_ratio: Tox21 HCT-116 p53 Agonism Beta-lactamase Assay, Ratio, Phase 2 (AID 2283592; active = hit-call score of the fitted dose curve at least 0.9, where 1 is the maximum)
Sequence of Cellular tumor antigen p53 (Homo sapiens) (P04637 whole entry, looked up): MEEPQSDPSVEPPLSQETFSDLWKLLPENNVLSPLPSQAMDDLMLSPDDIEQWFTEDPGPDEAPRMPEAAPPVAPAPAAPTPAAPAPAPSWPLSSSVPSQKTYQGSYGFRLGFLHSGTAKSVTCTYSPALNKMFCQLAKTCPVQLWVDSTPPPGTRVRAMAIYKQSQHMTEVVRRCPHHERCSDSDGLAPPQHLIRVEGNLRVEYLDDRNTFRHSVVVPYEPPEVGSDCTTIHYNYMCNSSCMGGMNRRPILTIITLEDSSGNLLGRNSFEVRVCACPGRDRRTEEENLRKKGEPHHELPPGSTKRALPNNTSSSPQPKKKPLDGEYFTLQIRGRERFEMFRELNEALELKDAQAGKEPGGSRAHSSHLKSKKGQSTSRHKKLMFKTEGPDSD
How it was run: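 DMSO-normalized, positive-direction endpoint derived from the 460 nm/530 nm FRET ratio in HCT116 p53 beta-lactamase reporter cells exposed 16 h at 37C and loaded with CCF4-AM for 2 h.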

[17] = read-out: Transforming Growth Factor (TGFB1), TGFB1 (gene 7040); assay: LTEA_HepaRG_TGFB1: Life Technologies and Expression Analysis (LTEA) Assay for Transforming Growth Factor (TGFB1) Transporter using HepaRG (AID 2283533); conditions: mRNA level, 48 h; actives raise or lower the signal
How it was run: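 Eight-point concentration-response (max 100 uM, half-log) in HepaRG under serum-free induction conditions, 48 h. TGFB1 mRNA by qRT-PCR, housekeeping-normalized.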

[18] = target: Cellular tumor antigen p53 (Homo sapiens) (UniProt P04637); assay: TOX21_p53_BLA_p3_ratio: Tox21 HCT-116 p53 Agonism Beta-lactamase Assay, Ratio, Phase 3 (AID 2283596; active = hit-call score of the fitted dose curve at least 0.9, where 1 is the maximum)
How it was run: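 Cells were seeded at 4000/well, rested 5 h at 37C, then dosed with DMSO compound solutions (217-fold dilution) for 16 h. CCF4-AM substrate was loaded for 2 h at room temperature, and the 460/530 nm emission ratio was fitted for gain of signal versus DMSO.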

Measured: AC50

O=C1OC2(c3ccccc31)c1cc(Br)c(O)c(Br)c1Oc1c2cc(Br)c(O)c1Br
inactive: [1] | [2] | [3] | [4]

Nc1cccc2c(N)cccc12
active: [6] 9.92 µM | [10] 10.9 µM
not listed: [17] | [18]
inactive: all other assays above

CC(O)CO (stereo not drawn)
not listed: [1] | [15]
inactive: all other assays above

Cc1cc(C)c(O)c(C)c1
active: [12] 8.27 µM
not listed: [1] | [2] | [18]
inactive: all other assays above

CC[C@H](C)[C@@H](C(=O)O)n1sc2ccccc2c1=O
not listed: [1] | [2] | [3] | [17] | [18]
inactive: all other assays above

COCC(C)O (stereo not drawn)
not listed: [2] | [3] | [17]
inactive: all other assays above

CC(=O)NC1(c2cccc(F)c2)CCN(CC[C@@]2(c3ccc(Cl)c(Cl)c3)CN(c3ccccc3)C(=O)CO2)CC1
active: [6] 79.7 µM | [10] 20.5 µM | [12] 41.5 µM | [2] 57.1 µM | [16] 71.4 µM | [3] 66.9 µM | [18] 71.6 µM | [4] 46.2 µM
not listed: [1] | [15] | [17]
inactive: all other assays above

Oc1cc2ccccc2c2ccccc12
active: [1] 16.6 µM and 16.3 µM | [2] 15.2 µM | [16] 46.1 µM | [3] 14.5 µM | [18] 13.6 µM | [4] 12.2 µM
not listed: [17]
inactive: all other assays above

CC#C[C@]1(O)CC[C@H]2[C@@H]3CCC4=CC(=O)CCC4=C3[C@@H](c3ccc(N(C)C)cc3)C[C@@]21C
active: [5] 26.2 µM | [6] 84.2 µM | [7] 57.4 µM | [8] 44.9 µM | TIMP1, TIMP1 (gene 7076) 83.9 µM | [10] 11.3 µM | [11] 20.4 µM | [12] 77.2 µM | [13] 79.8 µM | [14] 53.4 µM | [15] 11.5 µM | [16] 45.2 µM and 19.9 µM
inactive: [9] | [1] | [2] | [3] | [4]

CCCCCCCCCCCCCC[N+](C)(C)C
active: [1] 36.8 µM | [2] 49.1 µM and 13.3 µM and 33.7 µM | [16] 43.8 µM and 11.3 µM | [3] 37.5 µM | [4] 52.4 µM and 13.2 µM and 35.4 µM
inactive: [1] | [16] | [3]

C#C[C@]1(O)CC[C@H]2[C@@H]3CCC4=CC(=O)CC[C@@H]4[C@H]3CC[C@@]21C
active: [7] 15.9 µM | [10] 0.0729 µM | [12] 2.19 µM
not listed: [2] | [3] | [4] | [16] | [17] | [18]
inactive: all other assays above

CN1CCC[C@H]1c1cccnc1
not listed: [2] | [3] | [4] | [11] | [16] | [18]
inactive: all other assays above

CCCCCCCC(=O)O
not listed: [17] | [18]
inactive: all other assays above

C=C(C)C(=O)OCCC(F)(F)C(F)(F)C(F)(F)C(F)(F)C(F)(F)C(F)(F)F
not listed: [2] | [17] | [18]
inactive: all other assays above

CC(C)(C)c1cccc(C(C)(C)C)c1O
not listed: [17] | [18]
inactive: all other assays above

CC(O)C(=O)O (stereo not drawn)
inactive: [1] | [16]

CCCCCCCCCCCCN1CCCC1=O
active: [1] 155 µM | [3] 69.8 µM
not listed: [17] | [18]
inactive: all other assays above
